Assay outcomes (PubChem)
Most compounds without a hit are left out; they make up all but 1.6% or so of the library.
Platelet DG rel = inhibitors of platelet dense granule secretion, primary screen, cell-based, MLPCN, human platelets; human platelet-rich plasma, SFLLRN dense granule ATP release, luminescence; inhibition, %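 (compounds screened at 7.5 µM in platelet-rich plasma)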; hit rate 0.22% among 300,000; AID 1663, 2009;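 active = mean replicate score, as percent of positive control, at or above 50; inconclusive = mean below 50 but at least one replicate at or above 50; inactive = mean and every replicate below 50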
PPC-1+TRAIL kill = compounds killing PPC-1 cancer cells with TRAIL present, primary screen, TRAIL potentiator project, ATPLite luminescence, uHTS. AID 1443, 2008. cell killing (% activity), % at 4 µM or 5 µM. PPC-1 cells + TRAIL, ATPLite viability luminescence. hit rate 0.41% among 220,000;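 active = cell killing above 50% in the first pass at 4 µM, then a duplicate retest at 5 µM averaging 50% or more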;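 note: plate controls were cells with TRAIL plus DMSO for no effect and medium-only wells lacking cells for full effect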
C8 TRAIL sens = viability loss with TRAIL in NB7+C8 cells, primary screen, TRAIL sensitizer project, cell-based, ATPlite luminescence; hit rate 1% among 360,000; inhibition (viability loss, TRAIL sensitization), % at 10 µM;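 active = compounds causing at least 50% loss of cell viability in the single-dose screen, relative to plate controls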
STAT1 inh = STAT1 signaling inhibitors, primary screen, cell-based, HTS, luciferase reporter. hit rate 0.35% among 200,000. AID 920, 2007. NIH 3T3 STAT1-luciferase reporter, IFN-gamma, luminescence. inhibition, % at 5.5 µM;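 active = inhibition above a set limit, the mean inhibition across all tested compounds plus 3 SD, cut at about 34% in these data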;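 note: 0% = IFN-gamma with DMSO and 100% = IFN-gamma with 300 µM nifuroxazide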
STAT3 blocker = IL-6 driven STAT3 reporter inhibitors, primary screen, U3A cells, luciferase, luminescence, MLSCN library | IL-6 STAT3-luciferase reporter; host cell line lacks STAT1 | inhibition, % at 5.5 µM | hit rate 0.89% among 190,000 | AID 862, 2007;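 active = inhibition above the mean inhibition across all screened compounds plus 3 SD, cut at about 44% in these data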;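 note: 0% = DMSO only wells and 100% = 100 µM nifuroxazide control wells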
Starred values were filed as active, the others as inactive; ? = inconclusive; nt = no result shown; ! = not confirmed by another sample.

SMILES	Platelet DG rel	PPC-1+TRAIL kill	C8 TRAIL sens	STAT1 inh	STAT3 blocker
Cc1ccccc1-c1nnc(SCC(=O)Nc2cccnc2Cl)o1	nt	nt	63.5*	nt	nt
Cc1cccc2sc(NNC(=O)c3cc(-c4cccs4)nc4ccccc34)nc12	4.0	9.2	50.4*	12.1	-24.7
CC(C)(C)C1CCC(=NNS(=O)(=O)c2ccc(Br)cc2)CC1 (centres undefined)	3.0	10.2	0.6	-2.3	1.9
Cc1nc2c(-c3ccc(F)cc3)cnn2c(N)c1-c1ccccc1	-0.7	nt	83.5*	nt	nt
CCCCCC(=O)N1C[C@@H](n2cc(C3CC3)nn2)[C@H](O)C[C@@H]1c1ccc(Cl)cc1	nt	nt	3.3	nt	nt
CC(=O)OC1=C(O)C(=O)c2ccccc2C1=O	-3.6	nt	nt	nt	nt
O=C(NN1CCCCCC1)c1ccccc1F	nt	nt	-9.1	nt	nt
CSc1ccc(/C=C/C(=O)c2c(O)cc(C)oc2=O)cc1	-1.1	nt	63.8*	nt	nt
O=C(Nc1ccc2[nH]ncc2c1)c1ccc(F)cc1	3.4	nt	37.6	nt	nt
CC(C)(C)c1ccc(-c2cn(-c3ccc(Br)cc3)c3[n+]2CCCS3)cc1	3.4	49.1	55.1*	28.1	40.9
Cc1cc(C)c2sc(N(CCCN(C)C)C(=O)c3ccc(S(=O)(=O)N4CCc5ccccc5C4)cc3)nc2c1	8.5	nt	91.8*	nt	nt
Cc1nnc(SCc2ccc(F)cc2)s1	-7.0	10.4	11.2	-9.2	9.3
CC(C)(C)CC(=O)Nc1nnc(C(F)(F)F)s1	-0.9	11.2	7.8	-3.1	-2.4
C=CCN(c1ccccc1)S(=O)(=O)c1cccc(C(=O)Nc2ccc(N3CCOCC3)cc2)c1	nt	nt	8.3	nt	nt
C/C(=N\NC(=O)c1csc(C)c1C)c1ccc(C)s1	18.7	12.3	13.0	-19.5	-10.7
O=[N+]([O-])c1ccccc1/C=N/Nc1nccnc1Cl	6.5	-3.1	-11.5	-20.6	1.9
C/C(=N\NC(=O)c1ccc2c(c1)OCO2)c1ccco1	37.2	36.6	52.0*	8.7	39.4
N#CC1=C(N)N2C(=C(C#N)C1c1cccc(Br)c1)Nc1ccccc12 (centres undefined)	-7.9	28.1	53.2*	10.4	-7.3
CCOC(=O)C1CCN(C(=O)Cn2nc(C)n3c(cc4cc(C)ccc43)c2=O)CC1	-9.0	nt	-4.0	nt	nt
CN(C(=O)CN1CCN(c2cc(-c3cccc4oc5ccccc5c34)ncn2)CC1)c1ccccc1	nt	nt	-17.1	nt	nt
COC(=O)c1ccccc1NC(=O)C12CC3CC(C1)CC(n1cnc(Cl)n1)(C3)C2	-0.6	15.9	-3.1	-0.4	4.4
O=C(COC(=O)c1ccc(Cl)nc1)NNC(=O)c1ccc(Br)cc1	nt	nt	3.8	nt	nt
CCNC(=O)C1(C)CCN1CCC(=O)c1ccc(C)cc1 (centres undefined)	nt	nt	-13.0	nt	nt
Cc1ccsc1/C=N/Nc1cccc(C(=O)O)c1	35.3	0.8	16.1	89.1*	48.8*
CN(C(=O)OC(C)(C)C)c1ccc(-c2nc3ccccc3s2)cc1	16.8	nt	89.2*	nt	nt
SMILES	Platelet DG rel	PPC-1+TRAIL kill	C8 TRAIL sens	STAT1 inh	STAT3 blocker
FC(F)(F)c1cnc(-c2cnc3c(-c4ccc(Cl)cc4)cnn3c2)c(Cl)c1	9.3	-3.6	2.0	-1.5	18.5
CC(C)C(NC(=O)c1ccc(F)cc1)C(=O)NC1(C)CCS(=O)(=O)C1 (centres undefined)	nt	nt	5.0	nt	nt
C=CC(=O)Nc1cccc(Nc2nc(N[C@H]3CC[C@H](N(C)C)CC3)nc3c2ncn3C(C)C)c1	nt	nt	82.7*	nt	nt
COc1cccc(/C=N/NC(=O)C(=O)N/N=C/c2cccc(OC)c2O)c1O	nt	-5.9	23.6	-4.1	2.7
Cc1nc2cc(NC(=O)c3ccc(Br)s3)ccc2s1	11.5	nt	62.8*	nt	nt
CCC(C)Sc1cc(-c2nc3ccc(C)cn3c2NCc2ccccc2)ccc1OC (centres undefined)	-2.6	nt	84.1*!	nt	nt
CC(O)(CC(=O)CC(=O)c1ccccc1)c1ccccc1 (centres undefined)	nt	nt	4.5	nt	nt
Cc1ccc(NC(=O)c2cc(S(=O)(=O)N3CCc4ccccc43)cn2C)cc1C	10.2	nt	-6.9	nt	nt
CCCCC(CC)CO (centres undefined)	nt	nt	4.3	nt	nt
O=C1c2ccc(Cl)cc2S(=O)(=O)c2cccc(C(=O)N3CCC(Cc4ccccc4)CC3)c21	nt	nt	92.5*	nt	nt
Oc1ccccc1-c1n[nH]c(-c2ccccc2O)n1	nt	nt	60.2*	nt	nt
Cc1ccc(-c2csc(NC(=O)CSc3nnc4c(n3)[nH]c3ccccc34)n2)cc1	nt	-7.7	51.5*	8.3	8.5
NNC(=O)c1cc(-c2cccs2)nc2ccccc12	-4.0	12.5	1.7	nt	nt
CCOc1ccc(C(=O)Nc2ccc3[nH]ncc3c2)cc1	20.8	nt	71.5*	nt	nt
Cc1cccc(N=C2CCCC2C(=O)Nc2cccc(C)c2C)c1C (centres undefined)	nt	nt	-4.0	nt	nt
Cc1ccc(C(=O)Nc2ncc([N+](=O)[O-])s2)cc1	25.9	nt	77.4*	nt	nt
CCCc1c(Cc2cccc(F)c2)ncn1Cc1cccc(-c2ccccc2)c1	nt	nt	-4.7	nt	nt
Cc1ccc(C(=O)Nc2ncc(C)s2)o1	23.1	18.1	13.4	-41.1	9.0
C[C@@H]1CN([C@@H](C)CO)C(=O)CCCn2nncc2CO[C@H]1CN(C)C(=O)C1CC1	nt	nt	8.3	nt	nt
COc1cccc(/C=N/NC(=O)c2cc3c(OC)cccc3[nH]2)c1O	1.4	45.7	53.2*	-4.9	5.7
Clc1nc(-c2ccccn2)nc2scc(-c3ccccc3)c12	-2.6	71.5*	46.1	-29.9	25.6
COc1ccc(OC)c(NC(=O)c2nc(S(=O)(=O)Cc3ccccc3)ncc2Cl)c1	22.7	nt	95.9*	nt	nt
Cc1cn([C@H]2C[C@H](O)[C@@H](CNC(=O)[C@H](N)Cc3cn(COCc4ccccc4)cn3)O2)c(=O)[nH]c1=O	nt	nt	7.3	nt	nt
CCOC(=O)c1sc(NC(=O)c2cccc(S(=O)(=O)N3CCc4ccccc43)c2)c(C#N)c1C	2.1	18.5	46.2*	nt	nt
Cn1nnc2cc(NC(=O)Nc3ccccc3F)ccc21	nt	nt	33.2	nt	nt
CC(=O)N1CCc2cc(S(=O)(=O)NCCC3=CCCCC3)ccc21	3.4	nt	11.0	17.1	65.0*
Cc1oc(-c2cccc(Cl)c2)nc1CN1CCC(C(=O)NCCCN2CC(C)CC(C)C2)CC1 (centres undefined)	-3.0	nt	54.4*	nt	nt
Cc1cccc(C)c1NC(=O)C1CCN(S(C)(=O)=O)CC1	-3.0	nt	50.7*	nt	nt
Cc1ccc(Nc2nc3ccccc3s2)c(C)c1	0.0	36.8	55.1*	-92.6	26.3
O=C(OCc1cn([C@@H]2CN(C(=O)C3CCCCC3)[C@@H](c3ccc(Cl)cc3)C[C@H]2O)nn1)c1ccccc1	nt	nt	11.4	nt	nt
